Measurements taken from PubChem BioAssay.
For some assays here: Entries with a potency or affinity are not part of this list. Active and inactive are the calls of the source.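 The calls were made as follows, unless noted: active = calcium signal cut by more than 3 SD below the full-agonist control yet still positive, in both repeats and the earlier primary screen; inactive = the rest.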

Assays:
[1] = test system: TRPC4 beta (transient receptor potential cation channel C4), mouse; assay: activators of mouse TRPC4 channel, confirmation, cell-based, Fluo4 calcium, HEK293 TRPC4beta/mu-opioid, duplicates, 10 µM (AID 2426;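 active = fluorescence ratio normalized to control raised more than 50% in primary screen plus both repeat runs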;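 as to activation: percent rise of integrated ratio over buffer wells lacking compound which define 0%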); settings: Fluo4 calcium fluorescence, at 10 µM; active compounds read high
[2] = test system: transient receptor potential cation channel C4 beta (TRPC4), mouse; assay: activators of mouse TRPC4 channel, confirmation, cell-based, second round, Fluo4, HEK293 TRPC4beta/mu-opioid, 1 µM (AID 2461;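 active = primary screen active and over 50% activation in each of two duplicate runs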); settings: Fluo4 calcium fluorescence, at 1 µM; active compounds read high
[3] = test system: TRPC4 (transient receptor potential cation channel C4 beta), mouse; assay: positive allosteric modulators of mouse TRPC4, confirmation, cell-based, second round, Fluo-4, HEK293 TRPC4beta/mu-opioid, 1 µM (AID 2554;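 active = primary screen hit whose fluorescence ratio, in both repeats, exceeds the weak agonist control mean by 3 SD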); settings: DAMGO EC20, Fluo-4 calcium flux, at 1 µM; active compounds read high
[4] = test system: TRPC4 beta (transient receptor potential cation channel C4), mouse; assay: positive allosteric modulators of mouse TRPC4, confirmation, cell-based, Fluo-4, HEK293 TRPC4beta/mu-opioid (AID 2555;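 active = primary screen hit whose calcium fluorescence ratio, in both repeats, exceeds the weak agonist control mean by 3 SD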); settings: DAMGO EC20, Fluo-4 calcium flux, at 10 µM; active compounds read high
[5] = target: Short transient receptor potential channel 4 (Mus musculus) (UniProt Q9QUQ5); assay: inhibitors of mouse TRPC4 channel, confirmation, cell-based, Fluo4, HEK293 TRPC4beta/mu-opioid (AID 2636); settings: DAMGO, Fluo4 calcium flux, at 10 µM; active compounds read high
[6] = target: Short transient receptor potential channel 4 (Mus musculus) (UniProt Q9QUQ5); assay: inhibitors of mouse TRPC4 channel, confirmation, cell-based, second round, Fluo4, HEK293 TRPC4beta/mu-opioid, 1 µM (AID 2637;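 active = calcium signal ratio cut to more than 3 SD under the fully stimulated control mean yet still positive, in both repeats and the primary screen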;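 as to inhibition: percent of integrated ratio relative to wells lacking test compound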); settings: Fluo4 calcium flux, DAMGO, at 1 µM; active compounds read high
[7] = target: Short transient receptor potential channel 4 (Mus musculus) (UniProt Q9QUQ5); assay: mouse TRPC4 channel activators, dose response, cell-based, HEK293 TRPC4/mu-opioid, Fluo-4 calcium (AID 434937;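 active = primary screen activator hit with a dose response curve and TRPC4 channel activation at any tested dose; inactive = no activation, no dose response, or not a primary hit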)
[8] = target: Short transient receptor potential channel 4 (Mus musculus) (UniProt Q9QUQ5); assay: TRPC4 positive allosteric modulators, dose response, cell-based, HEK293 TRPC4/mu-opioid, Fluo-4 calcium, EC20 DAMGO (AID 434941;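 active = earlier screen potentiator hit that boosts the TRPC4 ion channel at some dose, with a dose response; inactive = no potentiation, no dose response, or not a prior hit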;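 also: calcium entry triggered by an EC20 dose of DAMGO at the co-expressed mu-opioid receptor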)
[9] = target: Short transient receptor potential channel 6 (Mus musculus) (UniProt Q61143); assay: inhibition of mouse TRPC6 channel, confirmation, selectivity assay for TRPC4 inhibitor project, cell-based, HEK293, membrane potential dye, duplicate (AID 434948;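 active = active in primary screen and both duplicates, each dropping signal beyond three positive-control SD with fluorescence still positive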); settings: HEK293 TRPC6, membrane potential dye fluorescence, at 10 µM, stimulated with maximal-effect acetylcholine; active compounds read high
[10] = target: Short transient receptor potential channel 6 (Mus musculus) (UniProt Q61143); assay: activation of mouse TRPC6 channel, confirmation, selectivity assay for TRPC4 activator project, cell-based, HEK293, membrane potential dye, duplicate (AID 434950;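 active = membrane potential signal rise above negative control mean plus 3 SD in both duplicates, also active in the earlier TRPC4 screen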); settings: HEK293 TRPC6, membrane potential fluorescence, at 10 µM; active compounds read high
[11] = target: Short transient receptor potential channel 6 (Mus musculus) (UniProt Q61143); assay: TRPC6 potentiation by TRPC4 potentiator hits, confirmation, selectivity assay for TRPC4 potentiator project, HEK293 cells, membrane potential dye, duplicate (AID 434952;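 active = compound raising the membrane signal above positive-control mean plus 3 SD in both repeats, and a primary screen hit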); settings: HEK293 TRPC6, membrane potential dye fluorescence, at 10 µM, maximal acetylcholine added after compound; active compounds read high
[12] = target: Short transient receptor potential channel 4 (Mus musculus) (UniProt Q9QUQ5); assay: calcium flux activators in TRPC4/5HT1a cells, counter-screen for TRPC4 activator project, cell-based, second counter screen, HEK293 TRPC4/5HT1a, Fluo-4 (AID 434977;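 active = calcium signal rise above buffer-control mean plus 5 SD in both duplicates, and also a hit in the primary screen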); settings: Fluo-4 calcium flux, at 10 µM; active compounds read high
[13] = calcium flux inhibitors in TRPC4/5HT1a cells, confirmation, counter-screen for TRPC4 inhibitor project, cell-based, second counter screen, HEK293 TRPC4/5HT1a, Fluo-4 (AID 434978;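 active = primary screen active whose calcium signal fell more than 3 SD beyond the full-serotonin control mean in both duplicate plates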;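 as to outcome: serotonin given first at submaximal then at maximal dose after compound preincubation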); settings: Fluo-4 calcium flux, at 10 µM, serotonin added to trigger calcium flux; active compounds read high
[14] = test system: TRPC4 (mouse), co-expressed with 5HT1a in HEK293; assay: calcium flux potentiators in TRPC4/5HT1a cells, confirmation, counter-screen for TRPC4 potentiator project, cell-based, second counter screen, HEK293 TRPC4/5HT1a, Fluo-4 (AID 434979;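 active = signal rise over 3 SD above mean of control wells given weak agonist, in both repeats and first screen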); settings: Fluo-4 calcium flux, at 10 µM, serotonin added at its EC20 dose; active compounds read high
[15] = calcium flux activation in mu-opioid HEK293 cells, confirmation, counter-screen for TRPC4 activator project, cell-based, HEK293 mu-opioid receptor line (AID 449723;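 active = hit in primary screen, with calcium signal over 5 SD above buffer well mean in both duplicates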;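 also: counter screen cells carry the mu-opioid receptor alone and lack TRPC4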); settings: Fluo-4 calcium fluorescence, at 10 µM; active compounds read high
[16] = calcium flux enhancement in mu-opioid HEK293 cells, confirmation, counter-screen for TRPC4 allosteric potentiator project, cell-based, HEK293 mu-opioid receptor line (AID 449724;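 active = calcium signal rise more than 3 SD above the low-dose agonist control mean, in both duplicate plates and the primary screen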); settings: Fluo-4 calcium flux, at 10 µM, compound added before EC20 DAMGO stimulus; active compounds read high

Short transient receptor potential channel 4 (Mus musculus), sequence (Q9QUQ5 whole entry, looked up): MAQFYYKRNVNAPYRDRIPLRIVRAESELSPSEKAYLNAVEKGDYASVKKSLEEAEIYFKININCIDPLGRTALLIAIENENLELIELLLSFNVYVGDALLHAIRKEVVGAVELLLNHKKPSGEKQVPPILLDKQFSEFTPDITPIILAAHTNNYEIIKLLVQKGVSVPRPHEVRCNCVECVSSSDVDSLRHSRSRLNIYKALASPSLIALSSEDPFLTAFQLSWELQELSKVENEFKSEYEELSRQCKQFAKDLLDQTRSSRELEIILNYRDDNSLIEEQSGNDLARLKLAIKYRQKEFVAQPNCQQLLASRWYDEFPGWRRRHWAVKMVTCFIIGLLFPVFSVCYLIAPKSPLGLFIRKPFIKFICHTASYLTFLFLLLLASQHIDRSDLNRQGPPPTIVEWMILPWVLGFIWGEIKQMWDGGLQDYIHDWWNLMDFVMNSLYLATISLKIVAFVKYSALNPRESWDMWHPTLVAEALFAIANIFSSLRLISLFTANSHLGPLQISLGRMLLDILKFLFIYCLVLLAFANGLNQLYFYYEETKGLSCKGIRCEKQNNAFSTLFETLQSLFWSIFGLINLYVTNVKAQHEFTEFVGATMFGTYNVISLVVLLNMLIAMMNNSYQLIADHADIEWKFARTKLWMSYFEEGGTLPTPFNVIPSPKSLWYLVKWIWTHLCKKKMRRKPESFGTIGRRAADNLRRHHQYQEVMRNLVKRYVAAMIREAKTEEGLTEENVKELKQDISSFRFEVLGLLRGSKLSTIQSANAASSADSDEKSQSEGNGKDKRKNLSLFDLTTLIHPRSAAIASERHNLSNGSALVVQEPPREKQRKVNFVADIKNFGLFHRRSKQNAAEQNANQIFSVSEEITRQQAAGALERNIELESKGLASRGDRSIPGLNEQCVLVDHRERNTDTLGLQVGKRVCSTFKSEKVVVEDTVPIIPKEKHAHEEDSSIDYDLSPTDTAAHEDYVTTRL
Short transient receptor potential channel 6 (Mus musculus), sequence (Q61143 whole entry, looked up): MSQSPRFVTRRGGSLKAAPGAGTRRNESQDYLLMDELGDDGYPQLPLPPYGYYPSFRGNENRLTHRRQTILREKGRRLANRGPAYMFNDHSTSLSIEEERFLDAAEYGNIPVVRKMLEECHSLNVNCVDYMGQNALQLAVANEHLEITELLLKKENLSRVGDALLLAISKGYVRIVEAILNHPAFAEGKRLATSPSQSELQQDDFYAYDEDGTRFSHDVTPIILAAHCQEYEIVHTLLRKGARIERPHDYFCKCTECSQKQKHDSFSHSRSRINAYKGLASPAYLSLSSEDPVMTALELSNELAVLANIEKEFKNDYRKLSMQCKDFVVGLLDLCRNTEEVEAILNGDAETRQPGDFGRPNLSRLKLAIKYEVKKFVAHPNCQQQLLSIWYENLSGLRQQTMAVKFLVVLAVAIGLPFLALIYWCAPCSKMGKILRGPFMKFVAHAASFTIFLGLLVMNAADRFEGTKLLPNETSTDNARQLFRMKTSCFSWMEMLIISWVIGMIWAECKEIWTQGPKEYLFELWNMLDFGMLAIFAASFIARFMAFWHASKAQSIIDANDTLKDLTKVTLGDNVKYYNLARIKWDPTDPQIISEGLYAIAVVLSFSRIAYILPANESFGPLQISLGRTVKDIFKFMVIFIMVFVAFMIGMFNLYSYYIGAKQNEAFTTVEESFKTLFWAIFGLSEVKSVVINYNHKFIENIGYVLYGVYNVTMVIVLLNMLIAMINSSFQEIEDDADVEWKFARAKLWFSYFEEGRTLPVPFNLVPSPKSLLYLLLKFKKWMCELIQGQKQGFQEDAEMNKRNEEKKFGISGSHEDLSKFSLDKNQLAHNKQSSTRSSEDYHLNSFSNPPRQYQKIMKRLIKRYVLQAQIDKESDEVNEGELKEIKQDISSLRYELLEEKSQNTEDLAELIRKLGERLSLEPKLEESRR

CCOCc1cn(CC(=O)c2ccc(Cl)cc2)c(C)nc1=N
inactive: outcome [1] | outcome [2] | outcome [3] | outcome [4] | outcome [7] | outcome [8] | outcome [9] | outcome [10] | outcome [11] | outcome [12] | outcome [14] | outcome [15] | outcome [16]
active: inhibition [5] 97% | inhibition [6] 72% | inhibition [13] 13%

CC12CN3CC(C)(CN(C1)C3c1ccc(Cl)cc1Cl)C2O (stereo not drawn)
active: activation [1] 66% | inhibition [6] 64%
inactive: outcome [2] | outcome [3] | outcome [4] | outcome [5] | outcome [7] | outcome [8] | outcome [9] | outcome [10] | outcome [11] | outcome [12] | outcome [13] | outcome [14] | outcome [15] | outcome [16]

Cc1ccc(O)c(Sc2cc(C)ccc2O)c1
inactive: outcome [1] | outcome [2] | outcome [3] | outcome [4] | outcome [6] | outcome [7] | outcome [8] | outcome [10] | outcome [11] | outcome [12] | outcome [14] | outcome [15] | outcome [16]
active: inhibition [5] 97% | inhibition [9] 44.5% | inhibition [13] 13.7%

O/N=C/c1ccccc1Oc1ccc(Cl)cc1
active: inhibition [5] 98% | inhibition [13] 7.58%
inactive: outcome [1] | outcome [2] | outcome [3] | outcome [4] | outcome [6] | outcome [7] | outcome [8] | outcome [9] | outcome [10] | outcome [11] | outcome [12] | outcome [14] | outcome [15] | outcome [16]

CC(C)NC(=S)N1CCN(C/C=C/c2ccccc2)CC1
active: inhibition [5] 71%
inactive: outcome [1] | outcome [2] | outcome [3] | outcome [4] | outcome [6] | outcome [7] | outcome [8] | outcome [9] | outcome [10] | outcome [11] | outcome [12] | outcome [13] | outcome [14] | outcome [15] | outcome [16]

CCOc1cc(CNCCCN2CCOCC2)cc(Br)c1OCC(=O)Nc1cccc(C(F)(F)F)c1
inactive: outcome [1] | outcome [2] | outcome [3] | outcome [4] | outcome [7] | outcome [8] | outcome [9] | outcome [10] | outcome [11] | outcome [12] | outcome [14] | outcome [15] | outcome [16]
active: inhibition [5] 101% | inhibition [6] 40% | inhibition [13] 30.5%

COc1ccc(Nc2cc(C)nc3ccccc23)cc1
active: inhibition [5] 86% | inhibition [9] 39% | inhibition [13] 28.9%
inactive: outcome [1] | outcome [2] | outcome [3] | outcome [4] | outcome [6] | outcome [7] | outcome [8] | outcome [10] | outcome [11] | outcome [12] | outcome [14] | outcome [15] | outcome [16]

O=C(C[N+]1(CC#Cc2ccccc2)CCCCC1)c1ccc(Cl)cc1
active: inhibition [5] 86% | inhibition [13] 40.2%
inactive: outcome [1] | outcome [2] | outcome [3] | outcome [4] | outcome [6] | outcome [7] | outcome [8] | outcome [9] | outcome [10] | outcome [11] | outcome [12] | outcome [14] | outcome [15] | outcome [16]
